Results from PubChem BioAssay AID1159580 (chemical genetic matrix, 2015).
Several values for one entry are separate records, joined by “and”; a condition that tells them apart may be missing. Identical values can stand only once. About 2,000 (36%) of roughly 5,500 compounds were called active. Roughly 18% stayed inconclusive and do not appear here. No stated cut-off is given here; in the data, active means normalized growth mostly below about 0.91 (no sharp cut-off); inconclusive means no clear call, values can overlap the other calls; inactive means mostly above about 0.92. The list shows a part of the results.

Assay: chemical genetic growth profiling, strain panel (AID 1159580);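 further: tested at 20 µM; growth read once vehicle control cultures reached saturation at 30 °C; 1 = growth at the plate median or of vehicle wells; lower values mean less growth of the strain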
Settings: S. cerevisiae deletion strains, growth OD

Measured: normalized growth

C[N+]1(CCCCC[N+]2(C)CCCC2)CCCC1
inactive: locus YAL013W, strain DEP1, active compounds read low 1 and 0.986 | locus YAL021C, strain ccr4, active compounds read low 0.99 | locus YAL026C, strain drs2, active compounds read low 0.995 | locus YAL030W, strain snc1, active compounds read low 1 | locus YAL040C, strain CLN3, active compounds read low 0.976 | locus YBL061C, strain skt5, active compounds read low 0.998 | locus YBR009C, strain hhf1, active compounds read low 1 | locus YBR021W, strain FUR4, active compounds read low 1.01 | locus YBR023C, strain chs3, active compounds read low 0.989 | locus YBR171W, strain sec66, active compounds read low 1 | locus YBR229C, strain ROT2, active compounds read low 1.01 | locus YBR231C, strain swc5, active compounds read low 0.986 | locus YBR279W, strain paf1, active compounds read low 0.993 | locus YCL011C, strain gbp2, active compounds read low 0.993 | locus YCL016C, strain dcc1, active compounds read low 0.993 | locus YCL029C, strain bik1, active compounds read low 1.04 | locus YCL061C, strain MRC1 (second series), active compounds read low 0.994 | locus YCL061C, strain MRC1, active compounds read low 0.995 | locus YCL069W, strain vba3, active compounds read low 1 | locus YCR088W, strain abp1, active compounds read low 0.999 | locus YDL005C, strain med2, active compounds read low 0.983 | locus YDL035C, strain GPR1, active compounds read low 1.01 | locus YDL040C, strain nat1, active compounds read low 0.989 | locus YDL074C, strain BRE1, active compounds read low 1.02 | locus YDL101C, strain DUN1, active compounds read low 1.01 | locus YDL134C, strain PPH21, active compounds read low 1.01 | locus YDL185W, strain tfp1, active compounds read low 1.01 | locus YDL192W, strain arf1, active compounds read low 1.02 | locus YDR001C, strain nth1, active compounds read low 1 | locus YDR069C, strain doa4, active compounds read low 0.995 | locus YDR101C, strain arx1, active compounds read low 1.01 | locus YDR137W, strain rgp1, active compounds read low 1.04 | locus YDR150W, strain NUM1, active compounds read low 1 | locus YDR159W, strain sac3, active compounds read low 0.991 | locus YDR162C, strain NBP2, active compounds read low 1.01 | locus YDR195W, strain ref2 0.922 | locus YDR297W, strain sur2, active compounds read low 1.01 | locus YDR318W, strain mcm21, active compounds read low 1.02 | locus YDR334W, strain swr1, active compounds read low 0.991 | locus YDR335W, strain msn5, active compounds read low 0.991 | locus YDR363W, strain ESC2, active compounds read low 0.985 | locus YDR388W, active compounds read low 1.01 | locus YDR392W, strain spt3, active compounds read low 1.01 | locus YDR502C, strain sam2, active compounds read low 1.01 | locus YEL003W, strain gim4, active compounds read low 0.997 | locus YEL037C, strain rad23, active compounds read low 0.994 | locus YEL061C, strain CIN8 (second series), active compounds read low 0.991 | locus YEL061C, strain CIN8, active compounds read low 1 | locus YER002W, strain NOP16, active compounds read low 1.01 | locus YER015W, strain faa2, active compounds read low 0.993 | locus YER016W, strain bim1, active compounds read low 0.995 | locus YER110C, active compounds read low 1.02 | locus YER111C, strain swi4, active compounds read low 0.983 | locus YER155C, strain BEM2 (second series), active compounds read low 0.996 | locus YER155C, strain BEM2, active compounds read low 0.997 | locus YER167W, strain BCK2, active compounds read low 1 | locus YFR010W, strain ubp6, active compounds read low 0.998 | locus YGL078C, strain dbp3, active compounds read low 1.01 | locus YGL086W, strain mad1, active compounds read low 0.996 | locus YGL167C, strain pmr1, active compounds read low 1 | locus YGL173C, strain kem1, active compounds read low 1 | locus YGL227W, strain vid30, active compounds read low 0.984 | locus YGL240W, strain doc1, active compounds read low 0.988 | locus YGL248W, strain PDE1, active compounds read low 1.02 | locus YGL253W, strain hxk2, active compounds read low 0.987 | locus YGR078C, strain PAC10, active compounds read low 1.02 | locus YGR135W, strain pre9, active compounds read low 1.01 | locus YGR229C, strain SMI1, active compounds read low 1.01 | locus YGR252W, strain gcn5, active compounds read low 1 | locus YHR013C, strain ard1, active compounds read low 0.962 | locus YHR027C, strain rpn1, active compounds read low 0.998 | locus YHR030C, strain SLT2, active compounds read low 1.01 | locus YHR079C, strain IRE1 (second series), active compounds read low 1.02 | locus YHR094C, strain hxt1, active compounds read low 1.01 | locus YHR129C, strain ARP1, active compounds read low 1.01 | locus YHR142W, strain chs7, active compounds read low 0.997 | locus YHR200W, strain rpn10, active compounds read low 1 | locus YIL066C, strain RNR3, active compounds read low 1.01 | locus YIL073C, strain SPO22, active compounds read low 1.05 | locus YIL125W, strain kgd1, active compounds read low 1.02 | locus YIR030C, strain dcg1, active compounds read low 1.01 | locus YJL092W, strain hpr5, active compounds read low 0.997 | locus YJL095W, strain BCK1 (second series), active compounds read low 0.993 | locus YJL095W, strain BCK1, active compounds read low 1.03 | locus YJL115W, strain asf1, active compounds read low 0.988 | locus YJL129C, strain trk1, active compounds read low 0.992 | locus YJL134W, strain LCB3, active compounds read low 1 | locus YJL154C, strain vps35, active compounds read low 0.995 | locus YJL164C, strain tpk1, active compounds read low 0.995 | locus YJL166W, strain qcr8, active compounds read low 0.999 | locus YJL168C, strain set2, active compounds read low 1.01 | locus YJL187C, strain SWE1 (second series), active compounds read low 1.02 | locus YJL187C, strain SWE1, active compounds read low 1
